The text below walks through data of PubChem BioAssay (NCI).

About 79,000 compounds went through this panel and 15% of them were active in at least one assay; those are over-represented in the sample as a whole. Values without a mark were called inactive. Activity calls are given as the source filed them. No stated cut-off is given here; in the data, active means growth inhibition above about 70%; inactive means the rest.

A short description of assay [1]: NCI Yeast Anticancer Drug Screen. Data for the rad50 strain (AID 155).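 Further: 0% = growth of vehicle-only cultures of the same strain.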 The settings on record: S. cerevisiae rad50 strain growth inhibition, active compounds read high. A digest of the protocol:
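Vehicle-treated cultures provide the reference for the growth inhibition reported for compound-exposed, repair-deficient yeast.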

The nature of assay [2]: NCI Yeast Anticancer Drug Screen. Data for the mec2-1 strain (AID 157). Particulars: S. cerevisiae mec2-1 strain, active compounds read high. A digest of the protocol:
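Strain: mec2-1 (DNA repair/cell cycle alteration). Compound exposure, then growth measured; inhibition expressed relative to vehicle.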

Assay [3] can be described thus: NCI Yeast Anticancer Drug Screen. Data for the sgs1 mgt1 strain (AID 161).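 Further: 0% = growth of cultures given vehicle only.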 Particulars: S. cerevisiae sgs1 mgt1 strain, active compounds read high. A digest of the protocol: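 Inhibition of yeast growth, normalised to vehicle-treated controls, is reported for a strain bearing genetic alterations in DNA damage repair.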
A short description of assay [4]: NCI Yeast Anticancer Drug Screen. Data for the cln2 rad14 strain (AID 165).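 Further: 0% = growth equal to vehicle treated cultures.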 Particulars: S. cerevisiae cln2 rad14 strain, active compounds read high. A digest of the protocol:
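Compounds are applied to the cln2 rad14 yeast strain, and growth is then compared with that of vehicle-treated cultures to give inhibition.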

Assay [5] in a line: NCI Yeast Anticancer Drug Screen. Data for the bub3 strain (AID 167). The settings on record: S. cerevisiae bub3 mutant strain, active compounds read high. Put shortly: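 Mutant yeast screening strain plus compound; vehicle-treated cultures serve as the 0% inhibition reference.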
Assay [6] in a line: NCI Yeast Anticancer Drug Screen. Data for the mlh1 rad18 strain (AID 175). The settings on record: S. cerevisiae mlh1 rad18 strain growth inhibition, active compounds read high. A digest of the protocol: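 Read-out is yeast growth inhibition, calculated against vehicle-only controls. The compound was applied to a strain engineered with DNA damage repair alterations.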
Where [7] appears, read: at 5.0 µM (retest, dose inferred, filed as 0.5).
Setting [8] is: at 50.0 µM (retest, dose inferred, filed as 5.0).

Turning to `Cc1cc[n+](C2CCC3(C)C(=CCC4C3CCC3(C)C(C(C)CCCC(C)C)CCC43)C2)cc1` (configuration not stated), the growth inhibition in assay [1] (setting [7]) is 91% (active); in assay [1] (setting [8]), 97% (active); in assay [1] (at 50.0 µM) it was 95.8% (active); in assay [2] (setting [7]), 16%; in assay [2] (setting [8]), 98% (active); in assay [2] (at 50.0 µM), 96% (active). Moreover, the growth inhibition in assay [3] (setting [7]) was 69%; in assay [3] (setting [8]) it was 98% (active); in assay [3] (at 50.0 µM) it was 98% (active); in assay [4] (setting [7]) it was 26%; in assay [4] (setting [8]), 97% (active); in assay [4] (at 50.0 µM), 64.3%. For the same molecule, the growth inhibition is 75% (active) in assay [5] (setting [7]); 97% (active) in assay [5] (setting [8]); 96.2% (active) in assay [5] (at 50.0 µM); 71% (active) in assay [6] (setting [7]); 97% (active) in assay [6] (setting [8]); 97.7% (active) in assay [6] (at 50.0 µM).
Take `CCc1c(C)[nH]c2c([N+](=O)[O-])cccc12`: the growth inhibition was 5% in assay [1] (setting [7]); 29% in assay [1] (setting [8]); 95.2% (active) in assay [1] (at 50.0 µM); 8% in assay [2] (setting [7]); -14% in assay [2] (setting [8]); 94.5% (active) in assay [2] (at 50.0 µM). Further, the growth inhibition is -3% in assay [3] (setting [7]); -1% in assay [3] (setting [8]); 95.2% (active) in assay [3] (at 50.0 µM); -6% in assay [4] (setting [7]); -2% in assay [4] (setting [8]); 94.5% (active) in assay [4] (at 50.0 µM). For the same molecule, the growth inhibition in assay [5] (setting [7]) is -13%; in assay [5] (setting [8]), 3%; in assay [5] (at 50.0 µM), 96% (active); in assay [6] (setting [7]), 1%; in assay [6] (setting [8]), 27%; in assay [6] (at 50.0 µM), 94.8% (active).
On to `O=C(NC1CCN(Cc2ccccc2)CC1)c1cccc(I)c1`, for which the growth inhibition was 49% in assay [1] (setting [7]); 68% in assay [1] (setting [8]); 51.7% in assay [1] (at 50.0 µM); 39% in assay [2] (setting [7]); 64% in assay [2] (setting [8]); 58% in assay [2] (at 50.0 µM). Also, the growth inhibition was 57% in assay [3] (setting [7]); 73% (active) in assay [3] (setting [8]); 81% (active) in assay [3] (at 50.0 µM); 84% (active) in assay [4] (setting [7]); 88% (active) in assay [4] (setting [8]); 82.2% (active) in assay [4] (at 50.0 µM). Also, the growth inhibition in assay [5] (setting [7]) is 62%; in assay [5] (setting [8]) it was 65%; in assay [5] (at 50.0 µM) it was 70% (active); in assay [6] (setting [7]), 73% (active); in assay [6] (setting [8]), 59%; in assay [6] (at 50.0 µM), 67.5%.
For the molecule `CCCCCCCC(=O)/C=C/c1ccc(C)cc1`, the growth inhibition in assay [1] (setting [7]) is -161%; in assay [1] (setting [8]), -136%; in assay [1] (at 50.0 µM), 56.8%; in assay [2] (setting [7]), -54%; in assay [2] (setting [8]), -50%; in assay [2] (at 50.0 µM) it was 44.1%. Besides, the growth inhibition in assay [3] (setting [7]) is -69%; in assay [3] (setting [8]) it was -65%; in assay [3] (at 50.0 µM), 67.6%; in assay [4] (setting [7]) it was -62%; in assay [4] (setting [8]) it was -86%; in assay [4] (at 50.0 µM) it was 30.2%. Also, the growth inhibition in assay [5] (setting [7]) was -61%; in assay [5] (setting [8]), -47%; in assay [5] (at 50.0 µM), 65.8%; in assay [6] (setting [7]) it was -128%; in assay [6] (setting [8]), -119%; in assay [6] (at 50.0 µM), 45%.
Regarding `CCOC(=O)C1CN(CCCCCCN2CC(C(=O)OCC)C(=O)C2=O)C(=O)C1=O` (configuration not stated), the growth inhibition in assay [1] (setting [7]) is -11%; in assay [1] (setting [8]), 4%; in assay [1] (at 50.0 µM), 22.1%; in assay [2] (setting [7]), 2%; in assay [2] (setting [8]), 1%; in assay [2] (at 50.0 µM) it was 3.1%. Besides, the growth inhibition in assay [3] (setting [7]) was -21%; in assay [3] (setting [8]), 3%; in assay [3] (at 50.0 µM) it was 28.5%; in assay [4] (setting [7]) it was 4%; in assay [4] (setting [8]), 0%; in assay [4] (at 50.0 µM), 52.9%. The growth inhibition in assay [5] (setting [7]) was 0%; in assay [5] (setting [8]), 2%; in assay [5] (at 50.0 µM), 0.05%; in assay [6] (setting [7]), -2%; in assay [6] (setting [8]), 0%; in assay [6] (at 50.0 µM) it was 30.4%.
For the molecule `Oc1c(N2CCOCC2)cc(-c2cc(N3CCOCC3)c(O)c3ccccc23)c2ccccc12`, the growth inhibition is 26% in assay [1] (setting [7]); 30% in assay [1] (setting [8]); 82.2% (active) in assay [1] (at 50.0 µM); 35% in assay [2] (setting [7]); 38% in assay [2] (setting [8]); 86.3% (active) in assay [2] (at 50.0 µM). Moreover, the growth inhibition in assay [3] (setting [7]) was -19%; in assay [3] (setting [8]), 9%; in assay [3] (at 50.0 µM), 50.3%; in assay [4] (setting [7]), 9%; in assay [4] (setting [8]), 21%; in assay [4] (at 50.0 µM), 42.5%. Further, the growth inhibition is 16% in assay [5] (setting [7]); 43% in assay [5] (setting [8]); 51.6% in assay [5] (at 50.0 µM); 35% in assay [6] (setting [7]); 39% in assay [6] (setting [8]); 80.5% (active) in assay [6] (at 50.0 µM).
Consider `O=P1(Cc2ccccc2)c2ccccc2-c2ccccc21`, for which the growth inhibition is -21% in assay [1] (setting [7]); 99% (active) in assay [1] (setting [8]); 85.6% (active) in assay [1] (at 50.0 µM); -17% in assay [2] (setting [7]); 99% (active) in assay [2] (setting [8]); 91.1% (active) in assay [2] (at 50.0 µM). The growth inhibition in assay [3] (setting [7]) is -24%; in assay [3] (setting [8]), 97% (active); in assay [3] (at 50.0 µM) it was 88.9% (active); in assay [4] (setting [7]), -18%; in assay [4] (setting [8]), 96% (active); in assay [4] (at 50.0 µM) it was 89.4% (active). Also, the growth inhibition in assay [5] (setting [7]) is -33%; in assay [5] (setting [8]), 99% (active); in assay [5] (at 50.0 µM), 88.7% (active); in assay [6] (setting [7]), 4%; in assay [6] (setting [8]), 99% (active); in assay [6] (at 50.0 µM), 84.3% (active).
Regarding `COc1ccc(C2c3cc4c(cc3OC(C)(O)C2C)OCO4)cc1` (configuration not stated), the growth inhibition is 5% in assay [1] (setting [7]); 94% (active) in assay [1] (setting [8]); 98.8% (active) in assay [1] (at 50.0 µM); 8% in assay [2] (setting [7]); 94% (active) in assay [2] (setting [8]); 95.4% (active) in assay [2] (at 50.0 µM). For the same molecule, the growth inhibition in assay [3] (setting [7]) was 8%; in assay [3] (setting [8]), 92% (active); in assay [3] (at 50.0 µM), 92% (active); in assay [4] (setting [7]) it was 8%; in assay [4] (setting [8]), 84% (active); in assay [4] (at 50.0 µM), 97.5% (active). The growth inhibition in assay [5] (setting [7]) is -2%; in assay [5] (setting [8]), 96% (active); in assay [5] (at 50.0 µM) it was 98.3% (active); in assay [6] (setting [7]) it was -2%; in assay [6] (setting [8]), 93% (active); in assay [6] (at 50.0 µM), 98.5% (active).
Turning to `Cn1c2nc(-[n+]3ccc4ccccc4c3)nc-2c([O-])n(C)c1=O`, the growth inhibition is 34% in assay [1] (setting [7]); 95% (active) in assay [1] (setting [8]); -9.45% in assay [1] (at 50.0 µM); 12% in assay [2] (setting [7]); 96% (active) in assay [2] (setting [8]); 3.55% in assay [2] (at 50.0 µM). The growth inhibition in assay [3] (setting [7]) was 15%; in assay [3] (setting [8]), 96% (active); in assay [3] (at 50.0 µM), -13.1%; in assay [4] (setting [7]), 3%; in assay [4] (setting [8]), 84% (active); in assay [4] (at 50.0 µM), 49%. Moreover, the growth inhibition was 8% in assay [5] (setting [7]); 97% (active) in assay [5] (setting [8]); 0.2% in assay [5] (at 50.0 µM); 12% in assay [6] (setting [7]); 98% (active) in assay [6] (setting [8]); -3.35% in assay [6] (at 50.0 µM).
